Out of some 2,400 compounds screened, about 750 (31%) were called active. A selection follows. A number with no mark means an inactive call.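 Rule for the calls: active = mean activation across replicates above the hit cutoff set in the earlier primary screen (cut at about 8% in these data); inactive = the rest.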

For the experiment, the target named is Melanocortin receptor 4 (Homo sapiens) (UniProt P32245). The experiment in a line: activators of MC4R arrestin recruitment – cell-based, luminescence, U2OS, confirmation (AID 602192). As to conditions: U2OS MC4R beta-arrestin recruitment, at 8.9 µM, stronger effect = higher value, scaled DMSO 0%, Melanotan II 100%. (Arrestin recruitment assays detect the binding of arrestin to an activated receptor.)
Chain of Melanocortin receptor 4 (Homo sapiens) (P32245 whole entry, looked up): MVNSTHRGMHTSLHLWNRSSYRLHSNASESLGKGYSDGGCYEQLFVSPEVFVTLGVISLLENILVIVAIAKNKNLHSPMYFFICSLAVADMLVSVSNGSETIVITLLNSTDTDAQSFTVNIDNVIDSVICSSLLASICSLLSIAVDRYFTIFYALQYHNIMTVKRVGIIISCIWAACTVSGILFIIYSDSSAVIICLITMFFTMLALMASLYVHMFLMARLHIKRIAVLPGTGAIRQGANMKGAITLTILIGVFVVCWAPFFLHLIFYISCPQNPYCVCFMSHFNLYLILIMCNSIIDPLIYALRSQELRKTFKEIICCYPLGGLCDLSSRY
As to `COc1cc(/C=C2\Oc3ccc(C#Cc4ccc(O)cc4)cc3C2=O)cc(OC)c1`, the activation is 17.7% (active). Then `Cc1ccc([C@H]2C[C@H](O)[C@@H](n3cc(COC(=O)c4ccccc4)nn3)CN2C(=O)C2CCCCC2)cc1`, with 1.84%; and `CC(=O)c1sc(NC(=O)CCCOc2ccccc2C)nc1C`, with 5.8%. Turning to `Clc1ccc(Nc2ncnc3c2nnn3Cc2ccccc2)cc1`, the activation is -0.43%. Then `COc1ccc(Cn2c(C)c(C)c(C#N)c2NC(=O)Nc2ccc(F)cc2)cc1`, with 2.83%. For `COc1cccc(CNC(=O)c2nnn(CC(=O)Nc3cc(Cl)ccc3C)c2N)c1`, the activation was 2.75%. With `Oc1ccccc1N1CCN(c2ncnc3sc(-c4ccccc4)cc23)CC1`, the activation was 3.16%. Then `O=C(CCCCCN1C(=O)c2cccc3cccc(c23)C1=O)NCc1ccco1`, with 6.44%; and `COc1cccc(CNCCc2c[nH]c3ccccc23)c1OCc1ccccc1F`, with 32% (active); and `COc1ccc(C(N)c2csc(NC(=O)Nc3cccc(C(F)(F)F)c3)n2)cc1` (configuration not stated), with 11.5% (active). For `COc1ccc(C(=O)c2oc3ccc(Br)cc3c2NC(C)=O)cc1` the value was 1.93%; for `Cc1ccc(-n2nc3cc(Cl)c(NC(=O)c4ccco4)cc3n2)cc1`, 0.27%. For `CCc1ccc(Nc2ncc3c(n2)CC(c2ccco2)CC3=O)cc1` (configuration not stated) the value was 0.77%. `NC(N)=Nc1nc(-c2ccccc2)c2cc(Cl)ccc2n1`: the activation was 19.8% (active). As to `COc1ccc(CC(N)c2csc(NC(=O)NC(c3ccccc3)c3ccccc3)n2)cc1` (configuration not stated), the activation is 17.4% (active). For `Cc1ccc(Nc2nnc(SCc3ccccc3)s2)cc1` the value was 9.35% (active); for `COc1ccc(S(=O)(=O)N/N=C\c2ccc(OC)c(COc3ccc(C)cc3[N+](=O)[O-])c2)cc1`, 1.84%.

Regarding `CC(=O)Nc1cc(-c2ccccc2F)cn2c(-c3cccc(C(F)(F)F)c3)cnc12`, the activation is 19% (active).

Consider `COc1cccc(NC(=S)NC(=O)c2c(Cl)c(C)nn2C)c1`, for which the activation was 0.75%.

On to `O=C(COC(=O)c1cccc(Br)c1)Nc1cccc2c1C(=O)c1ccccc1C2=O`, for which the activation was 8.85% (active).

Turning to `O=C(Nc1sc2c(c1-c1nc3ccccc3[nH]1)CCCC2)C1CC1`, the activation is 6.22%.

`COc1ccc(Cc2nnc(NC(=O)c3ccc(OC)cc3OC)s2)cc1`: the activation was -0.87%. For `O=C(CCCN1C(=O)/C(=C/c2cccs2)SC1=S)Nc1ccc(O)cc1` the value was 11.8% (active). For `CN(C)CCNC(=O)c1cccc(-c2cnc3c(NC=O)cc(-c4cccc(C(F)(F)F)c4)cn23)c1` the value was 20.8% (active); for `Cc1cc(C)cc(C(=O)OCC(=O)NCCNC(=O)COC(=O)c2cc(C)cc(C)c2)c1`, 0.95%; for `COC(=O)c1sccc1NC(=O)CCC1CCCC1`, 0.35%. For `CCOC(=O)c1c(-c2ccc(C)cc2C)csc1NC(=O)CSc1nnnn1C` the value was -1.45%; for `O=C(CSc1ccccc1)Nc1nnc(/C=C/c2ccccc2)s1`, 32.6% (active).

In the case of `COc1ccc(Cl)cc1-n1c(C)cc(C(=O)OCC(=O)N2CC(=O)Nc3ccccc32)c1C`, the activation is 10.5% (active).

As to `CSc1ccc(S(=O)(=O)NCc2ccc(Cl)cc2)cc1`, the activation is 1.19%. `O=C1N/C(=C/c2cccn2-c2ccccc2)C(=O)N1c1cccc(Cl)c1`: the activation was 13.2% (active). Take `CC(C)Oc1c(Br)cc(Br)cc1/C=N/NC(N)=S`: the activation is 13.3% (active). As for `COc1cccc2sc(N(CCCN(C)C)C(=O)C(c3ccccc3)c3ccccc3)nc12`, the activation is 19.5% (active). Then `CCOC(=O)c1[nH]c2c(c1-c1ccccc1)C(=O)CC(c1ccc(Cl)cc1)C2` (configuration not stated), with 2.82%; and `CCCCNc1c(-c2cccc(Sc3ccc(OC)cc3)c2)nc2ccccn12`, with 5.36%; and `CCCCCCCCCCOC(=O)Cn1c(COc2cccc(OC)c2)[n+](C)c2ccccc21`, with 21.6% (active). Regarding `CCc1ccc2c(c1)cc(CN(C(=S)Nc1ccccc1Cl)C1CC1)c1nnnn12`, the activation was 0.41%.

On to `COc1ccc2nc(NC(=O)c3ccc(Br)s3)sc2c1`, for which the activation was 5.97%. Then `O=C(OCc1cn(-c2ccc(Cl)c(Cl)c2)nn1)c1ccccc1Cl`, with -2.69%. Then `O=C(/C=C/c1c(Cl)cccc1Cl)NCc1ccccc1`, with -0.28%. For `O=C(Cn1cnc2c(nnn2-c2ccccc2)c1=O)N1CCC(Cc2ccccc2)CC1` the value was 5%; for `Cc1ccsc1/C=N/Nc1ccc(Cl)nn1`, 2.12%. With `CC(=O)Nc1cc(-c2ccccc2N(C)C)cn2c(-c3ccc(F)c(Cl)c3)cnc12`, the activation was 26% (active).

Turning to `O=C(Nc1ccc2oc(-c3ccc4ccccc4c3)nc2c1)c1cccs1`, the activation is 3.96%. In the case of `O=C(NC(=S)Nc1cccc2c(O)cccc12)c1cccc(Br)c1`, the activation was 14.4% (active). For `COc1ccc(/C=N/NC(=O)Nc2ccc3nsnc3c2)c(OC)c1` the value was -0.12%. For `Cc1ccc(Sc2ccc(NC(=O)c3ccc(F)cc3)cc2C#N)cc1` the value was 2.18%. In the case of `O=C(CCCCCn1c(=S)[nH]c2cc3c(cc2c1=O)OCO3)N1CCN(c2ccc(F)cc2)CC1`, the activation was 5.47%. Then `COc1ccc(Nc2oc(-c3ccccc3Cl)nc2C#N)cc1`, with 6.82%; and `O=C(N/N=C/c1ccc(OC(=O)c2ccccc2Cl)cc1)c1ccc(O)cc1`, with 10.9% (active); and `O=C(CCCn1c(SCC(=O)c2ccc(F)cc2)nc2ccccc2c1=O)NCc1ccco1`, with 4.27%.

Regarding `COc1c(Cl)cc(C(=O)Nc2ccc(Cl)cn2)cc1Cl`, the activation was 2.15%. In the case of `CN(C)CCCN(C(=O)c1ccc(S(=O)(=O)N2CCCCCC2)cc1)c1nc2ccc(Br)cc2s1`, the activation was 15.3% (active).

Take `Cc1csc(NC(=O)c2ccc(-c3ccc(Cl)cc3Cl)o2)n1`: the activation is 9.09% (active). For `Brc1ccc(-c2csc(N/N=C/c3cccnc3)n2)cc1` the value was -2.16%; for `CC(C)c1ccc2c(c1)c(SC(C)(C)C)c(CC(C)(C)C(=O)O)n2Cc1ccc(Cl)cc1`, 6.79%.

On to `CCN(CC)C(=O)Oc1ccc(Br)cc1C(=O)Nc1ccc(F)c(Cl)c1`, for which the activation is -3.02%.

The values are drawn from PubChem BioAssay AID602192 (The Scripps Research Institute Molecular Screening Center, 2012).
